Test results from the supplement of paper PMC10849652.
Of roughly 7,900 targets only a part is listed; those with a hit were picked by preference. About 0.6% of all pairs of compound and target were hits. A number with no mark means an inactive call.

Key:
Test in all cases: log2 fold change, soluble protein after heating vs DMSO (PISA); higher = thermal stabilisation; K562 cells, 10 uM, 30 min; active = over 0.2 and 3.5 SD of the protein, either way, in both replicates (recomputed)
saracatinib = compound: CN1CCN(CCOc2cc(OC3CCOCC3)c3c(Nc4c(Cl)ccc5c4OCO5)ncnc3c2)CC1 [saracatinib]
In short: (§1)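 K562 cells at 2×10^6 cells/mL were exposed to 10 μM compound for 30 min, then aliquots were heated for 3 min across 48°C-58°C, pooled, and extracted in PBS containing 0.5% NP-40 at 4°C. The supernatant after 21,000xg for 90 min was taken as soluble protein and measured by TMTpro 16plex LC-MS/MS with channel sums equalised. Thermal stability is reported relative to control samples, with values from duplicates. Fold changes are given on a log2 scale.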

sotrastaurin = compound: CN1CCN(c2nc(C3=C(c4c[nH]c5ccccc45)C(=O)NC3=O)c3ccccc3n2)CC1 [sotrastaurin]
In short: as §1

alvocidib = compound: CN1CC[C@H](c2c(O)cc(O)c3c(=O)cc(-c4ccccc4Cl)oc23)[C@H](O)C1 [alvocidib]
In short: as §1

Tubastatin A = compound: CN1CCc2c(c3ccccc3n2Cc2ccc(C(=O)NO)cc2)C1 [Tubastatin A]
In short: as §1

[1] = compound: CNC(=O)C1=CC=CC=C1NC2=NC(=NC=C2Cl)NC3=C(C=C(C=C3)N4CCOCC4)OC
In short: as §1

defactinib = compound: CNC(=O)c1ccc(Nc2ncc(C(F)(F)F)c(NCc3nccnc3N(C)S(C)(=O)=O)n2)cc1 [defactinib]
In short: as §1

rucaparib = compound: CNCc1ccc(-c2[nH]c3cc(F)cc4c3c2CCNC4=O)cc1 [rucaparib]
In short: as §1

[2] = compound: CNc1nc(-c2ccc3c(N)n[nH]c3c2)cc(N2C[C@@H](C(=O)NC3CCCCC3)CC[C@H]2C)n1
In short: as §1

encorafenib = compound: COC(=O)N[C@@H](C)CNc1nccc(-c2cn(C(C)C)nc2-c2cc(Cl)cc(NS(C)(=O)=O)c2F)n1 [encorafenib]
In short: as §1

[3] = compound: COC(=O)[C@H](CCSC)NC(=O)C1=C(C=C(C=C1)NC[C@H](CS)N)C2=CC=CC=C2
In short: as §1

[4] = compound: COC1=CC=C(C=C1)CN2C=CC3=C2C=C(C=C3)C(=O)NO
In short: as §1

filanesib = compound: CON(C)C(=O)N1N=C(c2cc(F)ccc2F)S[C@@]1(CCCN)c1ccccc1 [filanesib]
In short: as §1

zotarolimus = compound: CO[C@H]1C[C@@H]2CC[C@@H](C)[C@@](O)(O2)C(=O)C(=O)N2CCCC[C@H]2C(=O)O[C@H]([C@H](C)C[C@@H]2CC[C@H](n3cnnn3)[C@H](OC)C2)CC(=O)[C@H](C)/C=C(\C)[C@@H](O)[C@@H](OC)C(=O)[C@H](C)C[C@H](C)/C=C/C=C/C=C/1C [zotarolimus]
In short: as §1

idasanutlin = compound: COc1cc(C(=O)O)ccc1NC(=O)[C@@H]1N[C@@H](CC(C)(C)C)[C@](C#N)(c2ccc(Cl)cc2F)[C@H]1c1cccc(Cl)c1F [idasanutlin]
In short: as §1

alisertib = compound: COc1cc(Nc2ncc3c(n2)-c2ccc(Cl)cc2C(c2c(F)cccc2OC)=NC3)ccc1C(=O)O [alisertib]
In short: as §1

[5] = compound: COc1cc2nc(-c3cc(F)ccc3O)nc(N[C@@H]3CNC[C@H]3C(C)(C)O)c2cc1OC
In short: as §1

gefitinib = compound: COc1cc2ncnc(Nc3ccc(F)c(Cl)c3)c2cc1OCCCN1CCOCC1 [gefitinib]
In short: as §1

[6] = compound: COc1cccc2cc(-c3nc([C@H]4CC[C@H](C(=O)O)CC4)n4ncnc(N)c34)[nH]c12
In short: as §1

lapatinib = compound: CS(=O)(=O)CCNCc1ccc(-c2ccc3ncnc(Nc4ccc(OCc5cccc(F)c5)c(Cl)c4)c3c2)o1 [lapatinib]
In short: as §1

pictilisib = compound: CS(=O)(=O)N1CCN(Cc2cc3nc(-c4cccc5[nH]ncc45)nc(N4CCOCC4)c3s2)CC1 [pictilisib]
In short: as §1

UniProt Q86UV5, sequence (Q86UV5 whole entry, looked up): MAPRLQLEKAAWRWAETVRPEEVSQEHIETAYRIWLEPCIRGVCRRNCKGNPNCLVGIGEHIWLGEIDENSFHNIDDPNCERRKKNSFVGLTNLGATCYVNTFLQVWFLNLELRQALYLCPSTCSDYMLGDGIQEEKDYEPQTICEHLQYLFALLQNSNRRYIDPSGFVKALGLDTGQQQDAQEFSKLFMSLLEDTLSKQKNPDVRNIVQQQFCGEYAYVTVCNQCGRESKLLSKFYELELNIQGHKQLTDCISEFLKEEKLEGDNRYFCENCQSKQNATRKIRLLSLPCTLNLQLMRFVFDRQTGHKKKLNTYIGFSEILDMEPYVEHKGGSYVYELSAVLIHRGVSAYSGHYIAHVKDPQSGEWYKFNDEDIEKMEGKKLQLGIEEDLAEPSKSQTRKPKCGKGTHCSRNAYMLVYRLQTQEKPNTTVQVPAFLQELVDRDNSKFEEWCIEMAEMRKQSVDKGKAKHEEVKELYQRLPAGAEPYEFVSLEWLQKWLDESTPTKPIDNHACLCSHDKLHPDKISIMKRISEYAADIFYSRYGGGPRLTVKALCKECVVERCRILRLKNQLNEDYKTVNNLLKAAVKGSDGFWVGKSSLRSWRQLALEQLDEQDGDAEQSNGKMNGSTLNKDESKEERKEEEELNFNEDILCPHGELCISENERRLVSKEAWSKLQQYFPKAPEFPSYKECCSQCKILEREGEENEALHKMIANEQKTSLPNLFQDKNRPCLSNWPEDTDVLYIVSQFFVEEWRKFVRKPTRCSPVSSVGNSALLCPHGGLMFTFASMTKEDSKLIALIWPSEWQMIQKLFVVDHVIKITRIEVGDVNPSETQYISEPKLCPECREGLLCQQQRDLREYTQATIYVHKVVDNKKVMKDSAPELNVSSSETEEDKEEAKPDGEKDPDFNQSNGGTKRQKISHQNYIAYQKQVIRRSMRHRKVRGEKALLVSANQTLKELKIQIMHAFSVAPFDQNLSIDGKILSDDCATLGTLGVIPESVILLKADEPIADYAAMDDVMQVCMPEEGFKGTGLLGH
UniProt Q9NV66, sequence (Q9NV66 whole entry, looked up): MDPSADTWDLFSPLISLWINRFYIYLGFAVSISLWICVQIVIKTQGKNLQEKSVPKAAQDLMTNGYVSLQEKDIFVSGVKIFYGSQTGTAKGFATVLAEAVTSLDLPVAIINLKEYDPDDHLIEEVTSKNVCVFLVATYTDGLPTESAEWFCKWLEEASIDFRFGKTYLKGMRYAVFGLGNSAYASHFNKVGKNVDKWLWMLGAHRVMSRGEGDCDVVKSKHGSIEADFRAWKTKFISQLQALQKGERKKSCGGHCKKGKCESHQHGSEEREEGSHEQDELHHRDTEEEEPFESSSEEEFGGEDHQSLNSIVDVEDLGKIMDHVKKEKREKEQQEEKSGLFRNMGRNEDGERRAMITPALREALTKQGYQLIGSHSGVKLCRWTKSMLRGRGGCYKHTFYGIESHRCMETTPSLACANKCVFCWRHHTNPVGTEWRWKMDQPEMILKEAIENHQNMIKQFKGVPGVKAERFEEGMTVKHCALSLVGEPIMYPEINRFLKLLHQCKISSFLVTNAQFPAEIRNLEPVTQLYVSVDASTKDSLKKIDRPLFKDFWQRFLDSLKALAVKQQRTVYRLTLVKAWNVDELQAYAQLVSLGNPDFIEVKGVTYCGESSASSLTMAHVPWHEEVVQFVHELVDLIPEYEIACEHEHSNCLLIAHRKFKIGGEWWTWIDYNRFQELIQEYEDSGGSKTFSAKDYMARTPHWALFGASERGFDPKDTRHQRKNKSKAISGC
UniProt Q9H3M7, sequence (Q9H3M7 whole entry, looked up): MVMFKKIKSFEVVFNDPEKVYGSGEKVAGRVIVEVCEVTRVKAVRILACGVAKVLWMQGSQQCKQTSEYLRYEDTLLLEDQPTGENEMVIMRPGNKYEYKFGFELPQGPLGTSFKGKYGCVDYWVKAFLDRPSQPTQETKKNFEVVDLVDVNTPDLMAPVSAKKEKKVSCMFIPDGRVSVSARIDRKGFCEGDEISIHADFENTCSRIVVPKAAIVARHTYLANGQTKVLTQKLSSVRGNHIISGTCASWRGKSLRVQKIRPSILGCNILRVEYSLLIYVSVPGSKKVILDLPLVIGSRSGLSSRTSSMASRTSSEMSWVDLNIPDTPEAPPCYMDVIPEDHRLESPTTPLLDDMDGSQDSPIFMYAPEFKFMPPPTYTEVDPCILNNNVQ
UniProt Q16763, sequence (Q16763 whole entry, looked up): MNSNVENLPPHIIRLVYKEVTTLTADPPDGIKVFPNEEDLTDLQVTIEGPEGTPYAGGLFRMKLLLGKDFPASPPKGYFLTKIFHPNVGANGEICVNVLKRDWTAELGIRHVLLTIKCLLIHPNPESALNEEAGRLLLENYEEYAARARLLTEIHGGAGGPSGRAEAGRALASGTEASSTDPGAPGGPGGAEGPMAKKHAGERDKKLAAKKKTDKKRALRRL
UniProt Q9NYU2, sequence (Q9NYU2 whole entry, looked up): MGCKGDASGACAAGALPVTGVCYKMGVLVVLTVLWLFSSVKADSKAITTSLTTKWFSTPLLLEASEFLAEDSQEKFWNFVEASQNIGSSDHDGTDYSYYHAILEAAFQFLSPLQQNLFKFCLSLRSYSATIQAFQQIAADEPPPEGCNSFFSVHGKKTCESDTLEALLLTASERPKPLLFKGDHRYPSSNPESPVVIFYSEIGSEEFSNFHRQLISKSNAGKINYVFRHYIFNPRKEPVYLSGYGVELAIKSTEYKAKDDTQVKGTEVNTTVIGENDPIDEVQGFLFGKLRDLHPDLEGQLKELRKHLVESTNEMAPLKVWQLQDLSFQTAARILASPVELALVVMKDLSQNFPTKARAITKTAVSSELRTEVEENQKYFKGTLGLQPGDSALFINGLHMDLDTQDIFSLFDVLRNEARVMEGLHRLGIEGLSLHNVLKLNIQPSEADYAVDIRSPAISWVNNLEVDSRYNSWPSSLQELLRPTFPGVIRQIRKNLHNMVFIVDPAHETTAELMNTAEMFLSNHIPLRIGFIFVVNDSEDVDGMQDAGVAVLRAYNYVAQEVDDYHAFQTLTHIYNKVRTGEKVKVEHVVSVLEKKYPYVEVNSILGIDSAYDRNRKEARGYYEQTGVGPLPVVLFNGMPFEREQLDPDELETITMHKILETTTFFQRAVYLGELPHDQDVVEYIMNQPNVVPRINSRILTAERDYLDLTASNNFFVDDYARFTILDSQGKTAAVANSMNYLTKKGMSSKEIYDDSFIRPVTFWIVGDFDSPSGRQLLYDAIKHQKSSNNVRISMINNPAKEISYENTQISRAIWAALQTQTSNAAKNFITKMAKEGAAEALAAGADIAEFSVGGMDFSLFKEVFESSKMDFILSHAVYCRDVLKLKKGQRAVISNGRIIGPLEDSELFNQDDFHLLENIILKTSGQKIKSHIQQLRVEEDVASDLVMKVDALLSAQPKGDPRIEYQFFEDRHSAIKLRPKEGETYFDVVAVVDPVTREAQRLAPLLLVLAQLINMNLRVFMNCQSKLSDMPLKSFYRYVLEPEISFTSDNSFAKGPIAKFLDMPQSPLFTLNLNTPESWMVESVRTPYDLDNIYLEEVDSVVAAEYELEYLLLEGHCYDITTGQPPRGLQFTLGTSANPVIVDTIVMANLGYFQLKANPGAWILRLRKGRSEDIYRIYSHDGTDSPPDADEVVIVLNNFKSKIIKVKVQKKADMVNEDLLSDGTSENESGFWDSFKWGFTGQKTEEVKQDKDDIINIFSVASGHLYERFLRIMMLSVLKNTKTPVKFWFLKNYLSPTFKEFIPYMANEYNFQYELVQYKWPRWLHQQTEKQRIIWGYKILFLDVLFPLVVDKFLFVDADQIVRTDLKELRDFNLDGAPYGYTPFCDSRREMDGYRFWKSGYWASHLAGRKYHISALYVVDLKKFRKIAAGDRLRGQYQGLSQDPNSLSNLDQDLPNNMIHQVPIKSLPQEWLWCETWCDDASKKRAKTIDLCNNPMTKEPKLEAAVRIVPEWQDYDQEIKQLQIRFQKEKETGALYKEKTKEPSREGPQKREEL
UniProt P21796, sequence (P21796 whole entry, looked up): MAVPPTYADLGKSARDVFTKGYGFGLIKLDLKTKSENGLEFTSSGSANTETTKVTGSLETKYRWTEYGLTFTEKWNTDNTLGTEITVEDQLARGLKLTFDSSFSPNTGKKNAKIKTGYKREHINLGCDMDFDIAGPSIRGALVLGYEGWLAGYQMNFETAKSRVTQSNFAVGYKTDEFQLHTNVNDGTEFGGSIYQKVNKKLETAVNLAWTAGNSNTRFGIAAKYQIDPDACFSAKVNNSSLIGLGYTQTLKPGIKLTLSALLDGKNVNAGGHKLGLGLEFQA
UniProt Q9NZ09, sequence (Q9NZ09 whole entry, looked up): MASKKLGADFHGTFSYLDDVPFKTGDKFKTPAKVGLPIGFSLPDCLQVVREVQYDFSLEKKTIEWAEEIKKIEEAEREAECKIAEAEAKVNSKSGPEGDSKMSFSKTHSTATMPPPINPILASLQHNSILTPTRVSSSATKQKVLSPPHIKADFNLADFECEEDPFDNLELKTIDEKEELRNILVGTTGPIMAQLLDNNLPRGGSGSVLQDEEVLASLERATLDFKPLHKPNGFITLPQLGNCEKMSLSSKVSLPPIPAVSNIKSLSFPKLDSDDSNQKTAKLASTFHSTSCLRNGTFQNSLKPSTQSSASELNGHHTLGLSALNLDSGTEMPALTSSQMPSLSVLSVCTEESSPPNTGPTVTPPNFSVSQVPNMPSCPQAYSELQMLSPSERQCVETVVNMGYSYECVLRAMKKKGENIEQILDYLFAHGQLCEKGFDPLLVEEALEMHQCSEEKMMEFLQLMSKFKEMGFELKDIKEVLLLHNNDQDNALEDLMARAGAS
UniProt Q8N4H5, sequence (Q8N4H5 whole entry, looked up): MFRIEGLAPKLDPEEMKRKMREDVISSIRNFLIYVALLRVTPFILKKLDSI

| Target | log2 fold change (saracatinib) | log2 fold change (sotrastaurin) | log2 fold change (alvocidib) | log2 fold change (Tubastatin A) | log2 fold change [1] | log2 fold change (defactinib) | log2 fold change (rucaparib) | log2 fold change [2] | log2 fold change (encorafenib) | log2 fold change [3] | log2 fold change [4] | log2 fold change (filanesib) | log2 fold change (zotarolimus) | log2 fold change (idasanutlin) | log2 fold change (alisertib) | log2 fold change [5] | log2 fold change (gefitinib) | log2 fold change [6] | log2 fold change (lapatinib) | log2 fold change (pictilisib) |
| --- | --- | --- | --- | --- | --- | --- | --- | --- | --- | --- | --- | --- | --- | --- | --- | --- | --- | --- | --- | --- |
| TMEM161B (UniProt Q8NDZ6) | 0.048 | 0.037 | -0.037 | -0.007 | -0.043 | -0.061 | 0.013 | -0.049 | -0.023 | -0.05 | -0.055 | -0.008 | -0.035 | -0.16 | 0.006 | 0.013 | 0.087 | -0.015 | -0.056 | 0.097 |
| TYW1 (UniProt Q9NV66) | 0.089 | -0.059 | -0.064 | -0.033 | 0.031 | -0.055 | 0.052 | -0.061 | 0.028 | -0.059 | -0.16 | -0.01 | 0.019 | -0.023 | 0 | 0.095 | 0.013 | -0.006 | 0 | -0.147 |
| TXNIP (UniProt Q9H3M7) | -0.074 | 0 | -0.307 | 0.06 | 0.179 | -0.085 | -0.026 | 0.243 | 0.01 | 0.07 | -0.013 | -0.148 | 0.172 | 0.035 | -0.198 | -0.074 | 0.002 | -0.119 | 0.228 | 0.142 |
| VDAC1 (UniProt P21796) | 0.074 | 0.035 | 0.016 | -0.014 | 0.011 | 0.005 | -0.022 | -0.026 | -0.03 | 0.014 | 0 | -0.036 | -0.01 | -0.004 | -0.033 | -0.023 | -0.007 | 0.052 | 0 | 0.002 |
| TMEM263 (UniProt Q8WUH6) | 0.027 | -0.046 | 0.025 | -0.049 | -0.161 | 0.007 | -0.031 | -0.057 | 0.015 | -0.015 | -0.096 | -0.654 (active) | -0.038 | -0.09 | -0.043 | -0.789 (active) | -0.042 | 0.065 | -0.045 | -0.208 |
| UBE2S (UniProt Q16763) | -0.001 | -0.023 | -0.078 | 0.2 | -0.016 | -0.082 | -0.051 | -0.041 | 0.022 | -0.007 | 0.003 | 0.01 | 0.045 | -0.05 | 0.015 | 0.053 | -0.009 | 0.001 | -0.035 | 0.058 |
| USP48 isoform 8 (UniProt Q86UV5) | -0.037 | -0.403 | -0.358 | 0.197 | 0.016 | -0.462 | -0.085 | -0.044 | 0.065 | -0.081 | 0.155 | -0.075 | 0.089 | -0.03 | 0.12 | -0.267 | 0.093 | -0.018 | 0.002 | 0.016 |
| TOMM5 isoform 2 (UniProt Q8N4H5) | -0.033 | 0.064 | 0.012 | 0.027 | 0.059 | 0.01 | -0.033 | -0.031 | -0.036 | 0.049 | -0.027 | 0.079 | 0.045 | 0.137 | -0.141 | -0.021 | 0.073 | 0.044 | -0.016 | -0.086 |
| UBAP1 isoform 4 (UniProt Q9NZ09) | -0.023 | -0.032 | -0.038 | 0.007 | -0.028 | -0.08 | 0.089 | -0.053 | -0.05 | 0.006 | -0.018 | 0.078 | 0.045 | -0.014 | -0.034 | -0.017 | 0.088 | -0.018 | 0.23 | -0.005 |
| WARS2 (UniProt Q9UGM6) | -0.037 | 0.014 | -0.08 | -0.04 | 0.018 | -0.065 | 0.04 | 0.006 | -0.011 | -0.057 | -0.072 | -0.089 | -0.034 | 0.014 | -0.025 | 0.062 | -0.035 | 0 | -0.127 | 0.037 |
| TRAM1 (UniProt Q15629) | -0.007 | -0.025 | -0.02 | -0.052 | -0.208 | -0.029 | -0.132 | 0 | 0.179 | -0.052 | -0.188 | -0.218 | -0.103 | -0.119 | -0.067 | 0.24 | -0.066 | 0.005 | -0.092 | -0.163 |
| UGGT1 (UniProt Q9NYU2) | -0.006 | -0.034 | -0.037 | 0.022 | -0.005 | 0.019 | 0.009 | -0.033 | 0.017 | -0.002 | -0.041 | -0.008 | 0.012 | -0.014 | -0.07 | 0.009 | -0.006 | -0.01 | 0.035 | -0.005 |
